# Bioassay records as filed in PubChem.
# hcDAF12 agonist – activators of H. contortus DAF-12 nuclear receptor; activation, % at 6.8 µM; AID 652067; HEK293 hcDAF-12 lit1-tk-luc reporter, luminescence; 0% DMSO, 100% Δ7-dafachronic acid; 370,000 compounds, 1.4% hits;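 active means activation above the mean of all tested compounds plus 3 SD, cut at about 5.5% in these data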;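 further: 100% = response to 3 µM Δ7-dafachronic acid high control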
# Wee1 stabilizer – human Wee1 degradation inhibition, primary screen. P30291. HeLa Luc-Wee1K328M stability, luciferase luminescence; 100% = proteasome inhibitor MG132 effect. reporter increase, % at 5 µM. 220,000 compounds, 1.2% hits. AID 1321;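 active means activation above the mean of all tested compounds plus 3 SD, set per screening run, cut at about 8.8% in these data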;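 further: cells exposed to compound for 20 h before luminescence read; 0% = DMSO alone and 100% = MG132 at 30 µM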
# Target sequence (P30291 whole entry K328M): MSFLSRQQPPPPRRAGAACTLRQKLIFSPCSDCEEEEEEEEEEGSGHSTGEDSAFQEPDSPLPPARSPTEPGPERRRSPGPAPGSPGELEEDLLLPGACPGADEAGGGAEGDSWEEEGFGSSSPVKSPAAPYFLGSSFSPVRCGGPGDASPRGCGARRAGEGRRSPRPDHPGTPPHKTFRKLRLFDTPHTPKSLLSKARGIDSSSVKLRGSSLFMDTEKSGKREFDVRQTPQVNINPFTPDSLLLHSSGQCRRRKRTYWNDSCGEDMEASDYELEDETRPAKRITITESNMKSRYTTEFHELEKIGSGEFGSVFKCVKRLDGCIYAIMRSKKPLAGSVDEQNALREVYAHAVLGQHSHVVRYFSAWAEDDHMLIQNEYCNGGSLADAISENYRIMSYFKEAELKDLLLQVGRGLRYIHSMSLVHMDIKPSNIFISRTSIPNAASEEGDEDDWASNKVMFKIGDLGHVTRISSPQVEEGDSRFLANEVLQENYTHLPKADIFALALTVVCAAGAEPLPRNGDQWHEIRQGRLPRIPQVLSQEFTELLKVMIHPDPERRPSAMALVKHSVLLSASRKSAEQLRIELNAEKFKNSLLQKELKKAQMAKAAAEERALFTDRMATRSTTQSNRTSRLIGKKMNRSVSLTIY
# ssDAF12 agonist – activators of S. stercoralis DAF-12 nuclear receptor. 370,000 compounds, 1% hits. AID 652126. activation, % at 6.8 µM. HEK293 ssDAF-12/GRIP1 lit1-tk-luc reporter, luminescence; % of 3 µM dafachronic acid response;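 active means activation above the mean over all tested compounds plus 3 SD, cut at about 0.9% in these data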;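 further: 0% = DMSO-only wells and 100% = 3 µM delta7-dafachronic acid wells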
# hgDAF-12 ag – agonists of H. glycines DAF-12 nuclear receptor | activation, % at 6.8 µM | HEK293 GAL4-hgDAF12 UAS-luciferase reporter, agonist luminescence; normalized to butyrate control | 370,000 compounds, 1.8% hits;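 active means activation above a cutoff set at the mean of all screened compounds plus 3 SD, cut at about 10% in these data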;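 further: 0% = DMSO wells and 100% = sodium butyrate wells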
# DAX1 inh-1 – inhibitors of DAX1 repression of SF-1 activated StAR promoter | HEK293T StAR-luciferase reporter, SF-1/DAX-1 repression relief | AID 652010 | 370,000 compounds, 1.1% hits | inhibition, % at 6.8 µM;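 active means inhibition above the mean over all tested compounds plus 3 SD, cut at about 3.6% in these data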;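 further: 0% = DAX-1 cells with DMSO and 100% = cells lacking DAX-1 with DMSO; higher inhibition means more luminescence from relief of DAX-1 repression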
# DAX1 inh-2 – inhibits human nuclear receptor DAX1; P51843; HEK293 Gal4-DAX1 luciferase reporter, luminescence; inhibition, % at 6.75 µM; 340,000 compounds, 0.99% hits; AID 504766;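 active means inhibition above the mean over all tested compounds plus 3 SD, cut at about 4.2% in these data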;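 further: 0% = DAX1-transfected cells with DMSO and 100% = empty-vector control cells with DMSO; inhibition shows as a rise in luminescence from relieved DAX1 repression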
# hgDAF12 conf – hgDAF-12 agonism, confirmation assay; shares compounds with hgDAF-12 ag; HEK293 GAL4-hgDAF12 luciferase reporter, agonist mode; percent of butyrate response; activation, % at 6.8 µM; 3,300 compounds, 80% hits; AID 743050;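 active means mean activation over triplicate wells above the hit cutoff derived from the earlier primary screen, cut at about 11% in these data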;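 further: 0% = DMSO low control and 100% = 2 mM sodium butyrate high control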
# LXRb DAF12 ctr – LXR-beta agonism as DAF-12 counter-screen. shares compounds with hgDAF-12 ag. HEK293 Gal4-LXR luciferase reporter, 24 h. activation, % at 6.8 µM. 3,300 tested, under 10 active. AID 743051;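 active means mean activation of the triplicate above a set limit carried over from the primary screen, none filed active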
# The depositor's hits bear a star; . = no result given. An excerpt weighted towards active compounds, which were near 4.6% of everything screened.
SMILES,hcDAF12 agonist,Wee1 stabilizer,ssDAF12 agonist,hgDAF-12 ag,DAX1 inh-1,DAX1 inh-2,hgDAF12 conf,LXRb DAF12 ctr
COc1ccc(NC(=O)Nc2ccc(F)c(Cl)c2)cc1,2.0,-0.6,-1.3,17.1*,1.3,-0.4,9.7,0.4
COc1ccc(C(CC(=O)Nc2nccs2)n2cccc2)cc1 (centres undefined),3.3,1.5,0.9*,15.8*,2.5,3.1,15.8*,0.7
CC(C=NNc1ccc([N+](=O)[O-])cn1)=Cc1ccccc1,3.3,.,-0.1,17.0*,3.7*,7.5*,16.9*,1.1
CC(C)C[C@H]1CN(CCCC[C@H]2CNC(=O)C(=O)N2Cc2ccccc2)C(=O)C(=O)N1CCC1CCCCC1,-0.5,.,-0.4,0.5,-0.2,.,.,.
O=C(Nc1ccccc1)c1cc(C2CCCN(C(=O)c3cccs3)C2)on1 (centres undefined),3.5,.,-1.1,14.2*,3.3,.,13.0*,0.4
COc1ccc(Cn2cc(CN3CC(N4CCN(CCO)CC4)CS3(=O)=O)nn2)cc1 (centres undefined),-1.3,.,-1.0,0.3,1.1,.,.,.
COc1ccc(-c2cc3ccccc3oc2=O)cc1NC(=O)c1ccc(Br)o1,3.4,6.3,0.0,5.7,0.2,2.9,.,.
Cc1cc(OCC(=O)N(C)C2CCCCC2)ccc1Cl,4.1,1.3,0.7,17.4*,3.6*,0.2,10.0,0.8
Cc1ccc2nc(-c3cccnc3)oc2c1,4.5,3.9,-0.5,7.8,0.7,1.8,.,.
